A selection: hits, their analogues and other compounds. The true share with any hit is near 0.36%.
AID504770 – growth inhibitors of E. coli YBA685 in a screen for V. cholerae RctB (chromosome II replication) inhibitors | E. coli YBA685 rctB-dependent plasmid, OD600 growth, 3 h; hits give low values | z-score (no concentration beside the values) | 130,000 tested, 0.27% active; in the data active means z-score below about -2, passing the limit was not always enough
Ba CapD inh – blocks the Bacillus anthracis CapD enzyme; AID 492967; purified CapD enzyme, fluorescence intensity read-out; hits give low values; 140,000 tested, 0.23% active; z-score (test concentration not listed); in the data active means z-score mostly below about -2.9, no sharp cut-off; inactive means mostly above about -1.9
* = called active by the depositor; . = no result given.

SMILES	AID504770	Ba CapD inh
NC(=O)CC1C=CS(=O)(=O)C1 (stereo not given)	-0.3	0.17
COc1ccc2nc(NCc3ccccc3)[nH]c2c1	-1.5	-0.29
Cc1ccc2cc3c(nc2c1)N(Cc1ccco1)CC3	-0.4	0.17
Cc1cc(C)c(C(=O)O)c(=O)[nH]1	0.6	0.88
CSc1sc2ccccc2[n+]1C	-0.15	0.51
CC1=CC(=O)c2ccccc2C1=O	0.65	0.15
COc1ccc(S(=O)(=O)N2CCN(C/C=C/c3ccccc3)CC2)cc1C	-0.45	0.015
Cc1cc(=S)[nH]c2cc(Br)ccc12	-1.6	.
Cc1cc(/C=C2\C(=O)NC(=S)N(c3cccc(Cl)c3)C2=O)c(C)n1-c1cc(C(=O)O)cc(C(=O)O)c1	.	-5.9*
Brc1ccc(-c2csc(-c3cnccn3)n2)cc1	-0.45	6.5
Cc1snc(S(=O)(=O)/C(C#N)=N/Nc2cccc(C(F)(F)F)c2)c1C#N	.	-2.5
Oc1ccc(CN2CCOCC2)c2cccnc12	-0.4	0.23
Cc1ccnc(Sc2ccc(NS(=O)(=O)c3ccc(C(C)(C)C)cc3)cc2)n1	.	-1.6
Cc1cc(C)c(S(=O)(=O)N(CCC(C)C)S(=O)(=O)c2ccccc2C#N)c(C)c1	-4.1*	.
Cn1c(=O)c2c(nc(N3CCCCC3)n2CC(O)COc2ccc(Cl)cc2)n(C)c1=O (stereo not given)	.	-0.8
O=C(Nc1ccc(NC(=O)c2ccccc2O)cc1)c1ccccc1	1.1	0.32
O=C(CCSc1ccc(Cl)cc1)NCc1ccncc1	-0.75	0.24
CN(C)c1ccc(CN(CC2CCCO2)S(=O)(=O)c2ccccc2C#N)cc1 (stereo not given)	0.7	.
N#CC(C#N)=Cc1ccc(O)c(Cl)c1	-0.8	-5.4*
O=C(c1cc(C2CC2)nn1-c1ccccc1)N(Cc1ccco1)Cc1cccs1	-0.65	.
CN(C)[C@@H]1C(=O)C(C(N)=O)=C(O)[C@@]2(O)C(=O)C3=C(O)c4c(O)cccc4[C@@](C)(O)[C@H]3C[C@@H]12	-3.2*	0.03
Cc1ccc(S(=O)(=O)N2CCCN(C)CC2)cc1	-3.9*	0.15
C/C(=N\N1C(=O)c2ccccc2C1=O)C1C(=O)c2ccccc2C1=O	0.5	-0.46
C=C(C)C(=O)N1C(=O)OCC1c1ccccc1 (stereo not given)	0.25	-1.8
O=c1[nH]c2ccccc2n1C1CCN(S(=O)(=O)c2ccc(Br)cc2)CC1	.	0.43
SMILES	AID504770	Ba CapD inh
Cc1cc2nc(/C=C/c3ccccc3)n(Cc3ccc(C(C)(C)C)cc3)c2cc1C	.	5.5
O=C(NN1C(=O)CCC1=O)c1cccc(Br)c1	0.1	.
Cc1oc2ncn(CC(C)C)c(=O)c2c1C(=O)N1CCCC1	0.65	-0.065
CCOC(=O)/C(C#N)=N/O	-0.85	.
CC(C)n1c(O)c(N=NC(=S)NC2CCCCC2)c2ccccc21	-2.9*	.
CC(C)(C)NC(=O)c1cccc(S(=O)(=O)N2CCCC2)c1	1.6	0.76
COc1cc(Cl)ccc1N=NN1CCOCC1	-3.9*	-1.9
CCOC(=O)C1=C(CSc2nnc3ccccn23)NC(=O)NC1c1cccs1 (stereo not given)	-0.2	.
N#Cc1ccccc1OCC(=O)c1ccc2c(c1)OCCO2	0.05	.
NNc1ccc(Cl)c(Cl)c1	-3.6*	0.15
Cc1ccc(COc2ccc(C(=O)N/N=C/C=C\c3ccccc3)cc2)cc1	.	-0.61
Clc1ccc2nnc(Cc3ccccc3)n2n1	-0.85	.
CCOC(=O)C1=C(O)/C(=C/c2ccc(N(C)C)cc2)SC1=Nc1ccc(OC)cc1	.	0.12
CN(C)C1(CNCc2cnn(-c3ccccc3)n2)CCCCC1	0	.
CN(CC(=O)N1CCN(Cc2ccccc2)CC1)S(=O)(=O)c1cnc[nH]1	-1.1	0.015
O=C(NCc1ccccc1)N1CCCCC1	0	0.005
COc1ccccc1Nc1nc2ccccc2s1	-0.15	-0.47
Cc1cc(C(=O)Nc2ccc3nc(C)sc3c2)c(C)o1	1.1	.
COc1ccc(-n2c(C(C)N3CCCCC3)n[nH]c2=S)cc1 (stereo not given)	-5.2*	.
CN1CCN(Cc2ccc(O)c3ncccc23)CC1	0.15	-4.8*
CCS(=O)(=O)C1=NSC2=NC(=O)/C(=C\c3ccco3)C(=N)N21	-0.45	-3.4
Nc1nc2ccccc2n1Cc1ccc(Cl)c(Cl)c1	-4.2*	-0.15
C[C@H]1c2cccc(O)c2C(O)=C2C(=O)C3(O)C(O)=C(C(N)=O)C(=O)[C@@H](N(C)C)[C@@H]3[C@@H](O)[C@@H]21 (stereo not given in full)	.	-0.36
Cc1ccc(N=Cc2c(O)[nH]c(=S)[nH]c2=O)cc1	-0.35	0.93
NC(=O)c1ccsc1NC(=O)Cc1ccc(S(=O)(=O)N2CCOCC2)s1	-5.4*	.
SMILES	AID504770	Ba CapD inh
COC(=O)CSC1=C(C#N)C(=O)NC(c2ccccc2O)S1 (stereo not given)	-1.8	0.56
CNC(=O)CCCN1C(=O)c2ccccc2C1=O	-1.2	-0.27
CN(C)C(=O)c1cn(-c2ccccc2)nc1-c1ccc(OC(F)F)cc1	-0.2	.
Cn1cccc1/C=N/n1cnnc1	0.3	-5.5*
COc1ccc(N2CCN(CCN3CCCCC3)CC2)cc1	-0.1	.
Cc1ccc2ncc(C(=O)N3c4ccccc4CC3C)c(=O)n2c1 (stereo not given)	-0.1	.
Cc1cccc(/C=N/NC(=O)c2ccccn2)c1O	-2.3*	.
Cc1nc2cc3ccccc3cc2c(=O)[nH]1	-0.95	.
Cc1ccc(-c2nc(N)s[n+]2-c2ccccc2)cc1	-2.4*	-0.7
CN1C(=O)CC(=O)N(C)c2ccccc21	1.5	-0.17
C1N2CN3CN1CN(C2)C3	-0.3	0.64
CSc1ccccc1N1C(=O)C=CC1=O	-2.5*	0.23
O=C(NN1S(=O)(=O)c2ccccc2S1(=O)=O)c1ccc(OCc2ccc(F)cc2)cc1	.	-0.59
Cc1cc(C)c(C(=O)O)c(=S)[nH]1	-2.5*	.
Cc1ccc(N=NN(C)C)cc1	-6.7*	-1
CSc1ccc(C=C(C#N)C#N)cc1	.	-0.67
CCN(CCO)c1nc(NC2CCCCC2)c2cnn(C)c2n1	-2.1*	.
COc1cccc(N2C(=O)/C(=C/C=C/c3ccco3)C(=O)NC2=S)c1	-0.8	-7.4*
CCCOc1ccc(-c2nc(NCCN)c3ccccc3n2)cc1	-3*	20
COc1ccc(/C=N/n2c(N(C(C)=O)C(C)=O)nc(-c3ccccc3)c2-c2ccccc2)cc1	.	-1.4
c1ccc(CNCCc2c[nH]c3ccccc23)cc1	0.95	-0.15
COc1ccc(/C=C/C(=O)C2(O)CCCCC2)cc1OC	0.1	-4.5*
CCOC(=O)CCc1c(CC(=O)OCC)c[nH]c1/C=N/O	-0.25	-10*
C=C(C)C(=O)Oc1ccc2c(c1)C(C)=CC(C)(C)N2	-0.85	0.27
Cc1cc(C)nc(NS(=O)(=O)c2ccc(NC(=S)NC(=O)c3ccc(Cl)cc3Cl)cc2)n1	.	-0.99
CNc1ccccc1C(=O)OCC(=O)c1ccc(F)cc1	-0.5	.
Cc1ccccc1Nc1nc(N)nc(CSc2nnc(-c3ccccc3F)o2)n1	0.45	.
COC(=O)c1ccccc1N1C(=O)C=CC1=O	-2.5*	-0.45

Screening data from PubChem BioAssay.
